Measured values taken from the supplement of paper PMC7765376.
The full ranking holds about 1,500 compounds; the median of “Excess HSA synergy score (sum over dose matrix of excess over highest single agent)” is about 43, and the lowest 2% start at about -900. The full list was thinned out, with the lowest values kept by preference.

System: PEO-1
Assay: Excess HSA synergy score (sum over dose matrix of excess over highest single agent) (score (summed % response)); higher = less synergy / more antagonism (negative = synergy)
Settings: 72 h, read-out: viability/apoptosis luminescence (CellTiter-Glo or Caspase3-Glo / not stated per table)
[1] = matrix design: 6x6, 5-fold dilutions (primary screen)
[2] = matrix design: 10x10, 9-step dilutions (confirmatory)

COc1ccc(-c2cc3nccn3c(Nc3ncccc3C(N)=O)n2)cc1OC + CC[C@H](NC(=O)[C@H](C)NC)C(=O)N1C[C@@H](O)C[C@H]1Cc1c(-c2[nH]c3cc(F)ccc3c2C[C@@H]2C[C@H](O)CN2C(=O)[C@H](CC)NC(=O)[C@H](C)NC)[nH]c2cc(F)ccc12 [Birinapant] was tested, and the “Excess HSA synergy score” value [1] was 38.
With c1cc(-c2sc(-c3ccncc3)c(-c3ccncc3)c2-c2ccncc2)ccn1 + CC[C@H](NC(=O)[C@H](C)NC)C(=O)N1C[C@@H](O)C[C@H]1Cc1c(-c2[nH]c3cc(F)ccc3c2C[C@@H]2C[C@H](O)CN2C(=O)[C@H](CC)NC(=O)[C@H](C)NC)[nH]c2cc(F)ccc12 [Birinapant] the “Excess HSA synergy score” value [1] was 153.
For CO[C@@H]1[C@H](N(C)C(=O)c2ccccc2)C[C@H]2O[C@]1(C)n1c3ccccc3c3c4c(c5c6ccccc6n2c5c31)C(=O)NC4=O [Stauprimide] + CC[C@H](NC(=O)[C@H](C)NC)C(=O)N1C[C@@H](O)C[C@H]1Cc1c(-c2[nH]c3cc(F)ccc3c2C[C@@H]2C[C@H](O)CN2C(=O)[C@H](CC)NC(=O)[C@H](C)NC)[nH]c2cc(F)ccc12 [Birinapant], the “Excess HSA synergy score” value [1] was 168.
NC(=O)c1cnc(-c2ccc(C3(N)CCC3)cc2)c(-c2ccccc2)c1 + CC[C@H](NC(=O)[C@H](C)NC)C(=O)N1C[C@@H](O)C[C@H]1Cc1c(-c2[nH]c3cc(F)ccc3c2C[C@@H]2C[C@H](O)CN2C(=O)[C@H](CC)NC(=O)[C@H](C)NC)[nH]c2cc(F)ccc12 [Birinapant] was tested, and the “Excess HSA synergy score” value [1] was 61.1.
For N#CCNC(=O)c1ccc(-c2ccnc(Nc3ccc(N4CCOCC4)cc3)n2)cc1 [Momelotinib] + CC[C@H](NC(=O)[C@H](C)NC)C(=O)N1C[C@@H](O)C[C@H]1Cc1c(-c2[nH]c3cc(F)ccc3c2C[C@@H]2C[C@H](O)CN2C(=O)[C@H](CC)NC(=O)[C@H](C)NC)[nH]c2cc(F)ccc12 [Birinapant], the “Excess HSA synergy score” value [1] was -152.
With Cc1cc(Nc2cc(N3CCN(C)CC3)nc(Sc3ccc(NC(=O)C4CC4)cc3)n2)n[nH]1 [Tozasertib] + CC[C@H](NC(=O)[C@H](C)NC)C(=O)N1C[C@@H](O)C[C@H]1Cc1c(-c2[nH]c3cc(F)ccc3c2C[C@@H]2C[C@H](O)CN2C(=O)[C@H](CC)NC(=O)[C@H](C)NC)[nH]c2cc(F)ccc12 [Birinapant] the “Excess HSA synergy score” value [1] was -170.
In the case of Cc1nc(N)sc1-c1ccnc(Nc2ccc(N3CCOCC3)cc2)n1 + CC[C@H](NC(=O)[C@H](C)NC)C(=O)N1C[C@@H](O)C[C@H]1Cc1c(-c2[nH]c3cc(F)ccc3c2C[C@@H]2C[C@H](O)CN2C(=O)[C@H](CC)NC(=O)[C@H](C)NC)[nH]c2cc(F)ccc12 [Birinapant], the “Excess HSA synergy score” value [1] is reported as 9.08.
With Cc1[nH]c(/C=C2\C(=O)Nc3ccc(S(=O)(=O)Cc4c(Cl)cccc4Cl)cc32)c(C)c1C(=O)N1CCC[C@@H]1CN1CCCC1 + CC[C@H](NC(=O)[C@H](C)NC)C(=O)N1C[C@@H](O)C[C@H]1Cc1c(-c2[nH]c3cc(F)ccc3c2C[C@@H]2C[C@H](O)CN2C(=O)[C@H](CC)NC(=O)[C@H](C)NC)[nH]c2cc(F)ccc12 [Birinapant] the “Excess HSA synergy score” value [1] was -132.
In the case of Cn1cc(CNCC2CCN(c3ncc(C(=O)NO)cn3)CC2)c2ccccc21 [Quisinostat] + CC[C@H](NC(=O)[C@H](C)NC)C(=O)N1C[C@@H](O)C[C@H]1Cc1c(-c2[nH]c3cc(F)ccc3c2C[C@@H]2C[C@H](O)CN2C(=O)[C@H](CC)NC(=O)[C@H](C)NC)[nH]c2cc(F)ccc12 [Birinapant], the “Excess HSA synergy score” value [1] is reported as -161 and the “Excess HSA synergy score” value [2] is reported as -1370.
CN1CCc2c(c3ccccc3n2Cc2ccc(C(=O)NO)cc2)C1 [Tubastatin A] + CC[C@H](NC(=O)[C@H](C)NC)C(=O)N1C[C@@H](O)C[C@H]1Cc1c(-c2[nH]c3cc(F)ccc3c2C[C@@H]2C[C@H](O)CN2C(=O)[C@H](CC)NC(=O)[C@H](C)NC)[nH]c2cc(F)ccc12 [Birinapant] was tested, and the “Excess HSA synergy score” value [1] was -71.8.
In the case of Cn1cc(C[C@@H](N)C(=O)O)c2ccccc21 [Indoximod] + CC[C@H](NC(=O)[C@H](C)NC)C(=O)N1C[C@@H](O)C[C@H]1Cc1c(-c2[nH]c3cc(F)ccc3c2C[C@@H]2C[C@H](O)CN2C(=O)[C@H](CC)NC(=O)[C@H](C)NC)[nH]c2cc(F)ccc12 [Birinapant], the “Excess HSA synergy score” value [1] is reported as 168.
With NC1(c2ccc(-c3nc4ccn5c(=O)[nH]nc5c4cc3-c3ccccc3)cc2)CCC1 + CC[C@H](NC(=O)[C@H](C)NC)C(=O)N1C[C@@H](O)C[C@H]1Cc1c(-c2[nH]c3cc(F)ccc3c2C[C@@H]2C[C@H](O)CN2C(=O)[C@H](CC)NC(=O)[C@H](C)NC)[nH]c2cc(F)ccc12 [Birinapant] the “Excess HSA synergy score” value [1] was 208.
In the case of CN(C)C(=O)c1ccc(S(=O)(=O)c2ccc(NC(=O)[C@@](C)(O)C(F)(F)F)c(Cl)c2)cc1 + CC[C@H](NC(=O)[C@H](C)NC)C(=O)N1C[C@@H](O)C[C@H]1Cc1c(-c2[nH]c3cc(F)ccc3c2C[C@@H]2C[C@H](O)CN2C(=O)[C@H](CC)NC(=O)[C@H](C)NC)[nH]c2cc(F)ccc12 [Birinapant], the “Excess HSA synergy score” value [1] is reported as 50.1.
O=c1cc(-c2ccccc2)oc2cc(O)cc(O)c12 [5,7-Dihydroxyflavone] + CC[C@H](NC(=O)[C@H](C)NC)C(=O)N1C[C@@H](O)C[C@H]1Cc1c(-c2[nH]c3cc(F)ccc3c2C[C@@H]2C[C@H](O)CN2C(=O)[C@H](CC)NC(=O)[C@H](C)NC)[nH]c2cc(F)ccc12 [Birinapant] was tested, and the “Excess HSA synergy score” value [1] was -131.
Cc1ccc(-c2ncn(-c3ccc(Nc4nccc(-c5cccc(N6CCOCC6)c5)n4)cc3)n2)cn1 + CC[C@H](NC(=O)[C@H](C)NC)C(=O)N1C[C@@H](O)C[C@H]1Cc1c(-c2[nH]c3cc(F)ccc3c2C[C@@H]2C[C@H](O)CN2C(=O)[C@H](CC)NC(=O)[C@H](C)NC)[nH]c2cc(F)ccc12 [Birinapant] was tested, and the “Excess HSA synergy score” value [1] was 108 and the “Excess HSA synergy score” value [2] was -998.
Cc1[nH]c(/C=C2\C(=O)Nc3ccc(S(=O)(=O)N(C)c4cccc(Cl)c4)cc32)c(C)c1C(=O)N1CCN(C)CC1 + CC[C@H](NC(=O)[C@H](C)NC)C(=O)N1C[C@@H](O)C[C@H]1Cc1c(-c2[nH]c3cc(F)ccc3c2C[C@@H]2C[C@H](O)CN2C(=O)[C@H](CC)NC(=O)[C@H](C)NC)[nH]c2cc(F)ccc12 [Birinapant] was tested, and the “Excess HSA synergy score” value [1] was -71.9.
For Cc1nc(Nc2ncc(C(=O)Nc3c(C)cccc3Cl)s2)cc(N2CCN(CCO)CC2)n1 [Dasatinib] + CC[C@H](NC(=O)[C@H](C)NC)C(=O)N1C[C@@H](O)C[C@H]1Cc1c(-c2[nH]c3cc(F)ccc3c2C[C@@H]2C[C@H](O)CN2C(=O)[C@H](CC)NC(=O)[C@H](C)NC)[nH]c2cc(F)ccc12 [Birinapant], the “Excess HSA synergy score” value [1] was -329 and the “Excess HSA synergy score” value [2] was -1400.
In the case of CCOC(=O)[C@@H](N)CCC(=O)N[C@@H](CSCc1ccccc1)C(=O)N[C@@H](C(=O)OCC)c1ccccc1 [Ezatiostat] + CC[C@H](NC(=O)[C@H](C)NC)C(=O)N1C[C@@H](O)C[C@H]1Cc1c(-c2[nH]c3cc(F)ccc3c2C[C@@H]2C[C@H](O)CN2C(=O)[C@H](CC)NC(=O)[C@H](C)NC)[nH]c2cc(F)ccc12 [Birinapant], the “Excess HSA synergy score” value [1] is reported as 49.2.
With CCCS(=O)(=O)Nc1ccc(F)c(C(=O)c2c[nH]c3ncc(Cl)cc23)c1F + CC[C@H](NC(=O)[C@H](C)NC)C(=O)N1C[C@@H](O)C[C@H]1Cc1c(-c2[nH]c3cc(F)ccc3c2C[C@@H]2C[C@H](O)CN2C(=O)[C@H](CC)NC(=O)[C@H](C)NC)[nH]c2cc(F)ccc12 [Birinapant] the “Excess HSA synergy score” value [1] was -164.
COc1cc(-c2nn([C@H]3CC[C@H](N4CCN(C(C)=O)CC4)CC3)c3ncnc(N)c23)ccc1NC(=O)c1cc2ccccc2n1C + CC[C@H](NC(=O)[C@H](C)NC)C(=O)N1C[C@@H](O)C[C@H]1Cc1c(-c2[nH]c3cc(F)ccc3c2C[C@@H]2C[C@H](O)CN2C(=O)[C@H](CC)NC(=O)[C@H](C)NC)[nH]c2cc(F)ccc12 [Birinapant] was tested, and the “Excess HSA synergy score” value [1] was 112.
In the case of C=CC(=O)Nc1cccc(Sc2nc(Nc3ccc(N4CCN(C)CC4)cc3)ncc2Cl)c1 + CC[C@H](NC(=O)[C@H](C)NC)C(=O)N1C[C@@H](O)C[C@H]1Cc1c(-c2[nH]c3cc(F)ccc3c2C[C@@H]2C[C@H](O)CN2C(=O)[C@H](CC)NC(=O)[C@H](C)NC)[nH]c2cc(F)ccc12 [Birinapant], the “Excess HSA synergy score” value [1] is reported as 73.6.
With CN1CCCN(C(=O)c2cccc(-c3ccc(/C=C4/C(=O)Nc5ccc(Cl)cc54)o3)c2)CC1 + CC[C@H](NC(=O)[C@H](C)NC)C(=O)N1C[C@@H](O)C[C@H]1Cc1c(-c2[nH]c3cc(F)ccc3c2C[C@@H]2C[C@H](O)CN2C(=O)[C@H](CC)NC(=O)[C@H](C)NC)[nH]c2cc(F)ccc12 [Birinapant] the “Excess HSA synergy score” value [1] was 92.9 and the “Excess HSA synergy score” value [2] was -1060.
C=C1CC[C@@H]2[C@](C)(CO)[C@H](O)CC[C@@]2(C)[C@@H]1C/C=C1/C(=O)OC[C@H]1O [Andrographolide] + CC[C@H](NC(=O)[C@H](C)NC)C(=O)N1C[C@@H](O)C[C@H]1Cc1c(-c2[nH]c3cc(F)ccc3c2C[C@@H]2C[C@H](O)CN2C(=O)[C@H](CC)NC(=O)[C@H](C)NC)[nH]c2cc(F)ccc12 [Birinapant] was tested, and the “Excess HSA synergy score” value [1] was 12.7.
For COc1ccc(OC)c(-c2nnc3ccc(-c4ccc(OC)c(O[C@@H]5CCOC5)c4)nn23)c1 + CC[C@H](NC(=O)[C@H](C)NC)C(=O)N1C[C@@H](O)C[C@H]1Cc1c(-c2[nH]c3cc(F)ccc3c2C[C@@H]2C[C@H](O)CN2C(=O)[C@H](CC)NC(=O)[C@H](C)NC)[nH]c2cc(F)ccc12 [Birinapant], the “Excess HSA synergy score” value [1] was -150.
